The source made the active and inactive calls.
Experiments:
[1] = binders of probe aFSTL3 on microarray, primary screen, stem cell growth factor project, biochemical, small-molecule microarray, fluorescence 635/667 (AID 1064); details: higher = more signal;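 also: measures binding of the biotinylated anti-FSTL3 antibody to printed compounds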
[2] = binders from COS7 lysate, DM2A8 probe, primary screen, torsin A project, cell lysate, small-molecule microarray, fluorescence 635/667 (AID 1065); details: higher = more signal, COS7 lysate expressing mutant human TOR1A
[3] = binders of probe aFGF2 on microarray, primary screen, stem cell growth factor project, biochemical, small-molecule microarray, fluorescence 635/667 (AID 1067); details: higher = more signal;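 also: measures binding of biotinylated aFGF2 protein to printed compounds on slides; z-score merges feature fluorescence and signal-to-noise across triplicate slides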
[4] = binders of probe aFGF10 on microarray, primary screen, stem cell growth factor project, biochemical, small-molecule microarray, fluorescence 635/667 (AID 1071); details: higher = more signal;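 also: score merges 667 nm spot intensity and signal to noise from triplicate slides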
[5] = biological target: Neurogenic locus notch homolog protein 2 (Homo sapiens) (UniProt Q04721); test: Notch2 binders on small-molecule microarrays, primary screen, biochemical, small-molecule microarray, 635 nm fluorescence, stem cell growth factors (AID 1073); details: Notch2 binding, higher = more signal
Sequence of Neurogenic locus notch homolog protein 2 (Homo sapiens) (Q04721 whole entry, looked up, canonical isoform): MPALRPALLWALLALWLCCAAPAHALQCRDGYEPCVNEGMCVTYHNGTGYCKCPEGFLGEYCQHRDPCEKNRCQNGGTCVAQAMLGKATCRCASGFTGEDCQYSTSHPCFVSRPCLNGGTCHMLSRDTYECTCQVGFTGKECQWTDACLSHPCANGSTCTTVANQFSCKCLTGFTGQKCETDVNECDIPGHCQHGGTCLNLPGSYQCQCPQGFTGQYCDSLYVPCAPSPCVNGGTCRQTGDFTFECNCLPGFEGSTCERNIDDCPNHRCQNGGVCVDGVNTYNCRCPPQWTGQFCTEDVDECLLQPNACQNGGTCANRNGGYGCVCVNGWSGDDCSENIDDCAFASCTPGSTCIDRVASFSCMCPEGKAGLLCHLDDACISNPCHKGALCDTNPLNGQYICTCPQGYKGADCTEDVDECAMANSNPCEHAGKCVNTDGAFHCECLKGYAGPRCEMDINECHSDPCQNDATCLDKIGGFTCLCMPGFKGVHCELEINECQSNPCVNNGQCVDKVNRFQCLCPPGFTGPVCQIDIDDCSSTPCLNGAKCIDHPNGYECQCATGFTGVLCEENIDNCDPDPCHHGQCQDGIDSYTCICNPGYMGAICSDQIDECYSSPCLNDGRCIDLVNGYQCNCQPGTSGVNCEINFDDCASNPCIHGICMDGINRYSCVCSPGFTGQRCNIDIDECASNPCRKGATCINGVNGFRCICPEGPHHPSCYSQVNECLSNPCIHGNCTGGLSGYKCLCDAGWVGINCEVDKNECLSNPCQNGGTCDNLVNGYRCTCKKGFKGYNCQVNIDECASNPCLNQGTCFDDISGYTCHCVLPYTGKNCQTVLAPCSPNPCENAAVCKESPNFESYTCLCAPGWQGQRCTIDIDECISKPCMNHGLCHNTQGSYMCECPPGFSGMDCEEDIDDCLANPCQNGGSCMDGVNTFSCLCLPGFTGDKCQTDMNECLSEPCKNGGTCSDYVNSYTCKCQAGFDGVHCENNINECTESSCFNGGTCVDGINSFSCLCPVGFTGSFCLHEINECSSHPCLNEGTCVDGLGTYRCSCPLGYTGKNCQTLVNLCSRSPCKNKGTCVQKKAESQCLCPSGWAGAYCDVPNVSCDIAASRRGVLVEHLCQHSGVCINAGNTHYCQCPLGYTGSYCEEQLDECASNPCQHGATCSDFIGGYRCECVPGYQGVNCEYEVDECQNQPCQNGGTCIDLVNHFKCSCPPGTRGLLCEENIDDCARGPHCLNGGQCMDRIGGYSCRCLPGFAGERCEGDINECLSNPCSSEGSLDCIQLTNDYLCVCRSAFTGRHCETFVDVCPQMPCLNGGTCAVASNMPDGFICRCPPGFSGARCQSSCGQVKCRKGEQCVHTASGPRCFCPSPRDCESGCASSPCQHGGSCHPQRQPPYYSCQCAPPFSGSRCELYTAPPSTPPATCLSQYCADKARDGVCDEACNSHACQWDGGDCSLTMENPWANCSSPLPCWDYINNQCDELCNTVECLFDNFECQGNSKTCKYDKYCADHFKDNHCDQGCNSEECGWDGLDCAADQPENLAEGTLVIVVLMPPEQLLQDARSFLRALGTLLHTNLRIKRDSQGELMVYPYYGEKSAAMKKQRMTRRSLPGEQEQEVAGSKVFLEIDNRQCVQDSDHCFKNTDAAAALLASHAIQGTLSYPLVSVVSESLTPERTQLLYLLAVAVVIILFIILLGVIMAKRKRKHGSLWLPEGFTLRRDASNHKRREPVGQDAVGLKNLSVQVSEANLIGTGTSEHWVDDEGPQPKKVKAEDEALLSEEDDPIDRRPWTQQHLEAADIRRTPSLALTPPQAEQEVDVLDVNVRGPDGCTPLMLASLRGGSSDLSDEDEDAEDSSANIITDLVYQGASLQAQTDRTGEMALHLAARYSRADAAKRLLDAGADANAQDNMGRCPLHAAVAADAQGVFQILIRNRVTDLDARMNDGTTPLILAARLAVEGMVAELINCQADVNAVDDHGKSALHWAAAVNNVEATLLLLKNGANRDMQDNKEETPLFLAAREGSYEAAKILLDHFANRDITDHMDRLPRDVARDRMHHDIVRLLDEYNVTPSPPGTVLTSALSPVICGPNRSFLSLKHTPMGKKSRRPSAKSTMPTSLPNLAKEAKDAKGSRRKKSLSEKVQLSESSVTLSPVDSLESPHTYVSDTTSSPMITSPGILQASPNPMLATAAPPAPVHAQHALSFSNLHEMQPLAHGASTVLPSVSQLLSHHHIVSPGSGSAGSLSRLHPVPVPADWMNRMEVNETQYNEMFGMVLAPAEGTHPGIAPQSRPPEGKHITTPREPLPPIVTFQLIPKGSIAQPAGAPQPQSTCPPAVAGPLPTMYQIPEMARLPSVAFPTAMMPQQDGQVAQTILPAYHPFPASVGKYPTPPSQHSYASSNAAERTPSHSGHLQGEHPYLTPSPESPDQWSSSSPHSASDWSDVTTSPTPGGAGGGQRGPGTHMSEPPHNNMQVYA

[6] = biological target: Pro-neuregulin-1, membrane-bound isoform (Homo sapiens) (UniProt Q02297); test: NRG1 binders on small-molecule microarrays, primary screen, psychiatric disease protein project, biochemical, small-molecule microarray, fluorescence 635/667 (AID 1075); details: NRG1 binding, 635 nm fluorescence, higher = more signal;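 also: score combines 667 nm spot fluorescence with signal to noise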
Sequence of Pro-neuregulin-1, membrane-bound isoform (Homo sapiens) (Q02297 whole entry, looked up, the tested form may be a part, canonical isoform): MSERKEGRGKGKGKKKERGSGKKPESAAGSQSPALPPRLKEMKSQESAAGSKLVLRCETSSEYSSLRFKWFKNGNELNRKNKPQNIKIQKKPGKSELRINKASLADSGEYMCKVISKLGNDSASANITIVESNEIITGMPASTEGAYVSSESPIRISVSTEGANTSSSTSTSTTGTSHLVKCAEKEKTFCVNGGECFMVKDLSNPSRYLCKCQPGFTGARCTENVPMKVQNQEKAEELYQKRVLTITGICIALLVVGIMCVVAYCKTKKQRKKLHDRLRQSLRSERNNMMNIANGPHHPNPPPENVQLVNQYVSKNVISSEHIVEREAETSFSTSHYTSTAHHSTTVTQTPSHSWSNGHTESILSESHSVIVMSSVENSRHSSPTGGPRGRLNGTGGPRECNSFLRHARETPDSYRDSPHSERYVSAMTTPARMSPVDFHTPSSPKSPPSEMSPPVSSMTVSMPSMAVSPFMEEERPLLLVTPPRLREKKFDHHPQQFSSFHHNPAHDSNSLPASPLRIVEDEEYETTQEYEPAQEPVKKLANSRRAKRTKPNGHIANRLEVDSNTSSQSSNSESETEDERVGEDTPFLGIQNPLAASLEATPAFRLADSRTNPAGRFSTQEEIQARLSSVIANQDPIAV

[7] = test system: Neuregulin-1 EGF-like domain; test: binders of neuregulin-1 EGF-like domain, primary screen, biochemical, small-molecule microarray, 635 nm fluorescence (AID 1081); details: small-molecule microarray binding, higher = more signal;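 also: binding of the protein to compounds printed on small-molecule microarray slides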
[8] = FRG1 promoter luciferase signal modulators, primary screen, FRG1 inhibition for FSHD, cell-based, C2C12 myotubes, firefly/Renilla luciferase, luminescence (AID 1084); details: higher = more signal, called active from +8 up or from −8 down
[9] = binders of probe aFST on microarray, primary screen, stem cell growth factor project, biochemical, small-molecule microarray, fluorescence 635/667 (AID 1086); details: higher = more signal;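 also: score merges 667 nm fluorescence with signal-to-noise of each printed compound spot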
[10] = binders of probe aHhip on microarray, primary screen, stem cell growth factor project, biochemical, small-molecule microarray, fluorescence 635/667 (AID 1087); details: higher = more signal;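 also: score merges spot fluorescence at 667nm with spot signal to noise ratio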

Compound	composite z-score [1]	composite z-score [2]	composite z-score [3]	composite z-score [4]	composite z-score [5]	composite z-score [6]	composite z-score [7]	z-score [8]	composite z-score [9]	composite z-score [10]
CCCCCN1CC=CC23O[C@@H]4C=CCOC(=O)[C@@H]4[C@H]2C(=O)N(CCCCCO)[C@@H]3C1=O (stereo not given in full)	0.346	1.8	-0.113	-1.11	-1.26	-0.48	1.29	0.391 (inactive)	-0.883	-0.261
C=CCN1C(=O)[C@]2(O[C@H](CCn3cc([C@H](O)c4ccccc4)nn3)[C@@H]([Si](C)(C)c3ccc(OC)cc3)[C@@H]2C)c2cc(N3C(=O)c4cccc5cccc3c45)ccc21	-0.144	-0.111	-0.085	0.73	-0.0893	1.07	0.76	-1.84 (inactive)	-0.516	-0.256
CC(C)C[C@@H]1NC(=O)[C@H]2C[C@@H](C(=O)NCCCCCNC(=O)CS)[C@@H](c3ccc(O)cc3)N2C1=O	-0.208	0.929	0.283	0.834	0.74	1	1.3	-0.232 (inactive)	0.0724	-0.236
CC(C)CNC(=O)[C@@H]1c2ccccc2C(=O)N(CC23CC4CC(CC(C4)C2)C3)[C@H]1c1ccc(CO)cc1	-0.146	0.0614	-0.0056	0.205	0.632	0.792	0.99	-1.49 (inactive)	0.507	-0.115
COc1ccc(CC[C@H](O)c2cccc(OCC(=O)OC(C)(C)C)c2)cc1	-0.386	1.08	0.106	0.359	0.966	0.576	0.977	-0.0488 (inactive)	0.736	0.136
COc1cccc(OC)c1C(=O)O[C@H]1[C@@H]2OC(=O)[C@H](Cc3cccc(Br)c3)C/C=C/C[C@@H](Cc3cccc(Br)c3)C(=O)O[C@H]2[C@@H](OC)O[C@@H]1CO	0.0113	0.94	-0.0262	0.205	0.194	1.28	0.945	-0.199 (inactive)	0.401	0.101
Cc1c(-c2ccc(-c3ccc(Cl)c(Cl)c3)o2)nc(-c2ccccc2)c2c1CO[Si]2(C(C)C)C(C)C	-0.0834	0.343	-0.047	0.42	-0.558	0.568	0.294	0.422 (inactive)	-0.324	0.21
CC(C)(C)OC(=O)CC[C@]1(C(=O)N2CCOCC2)N=C(c2ccc(OCCCO)cc2)O[C@H]1c1ccccc1CN=[N+]=[N-]	0.912	1.03	-0.0296	0.286	0.684	1.26	1.5	1.57 (inactive)	0.474	0.113
CC=CC(O)C1C=CC2C(=O)N(C)C(=O)C2N1NC(=O)OC(C)(C)C (stereo not given)	-0.0303	0.371	-0.072	0.488	1.16	0.746	1.09	0.282 (inactive)	0.449	0.108
Cc1ccccc1C(O)C1C=CC2C(=O)N(c3ccccc3)C(=O)C2N1Nc1ccccc1F (stereo not given)	0.397	0.0771	0.213	0.737	1.16	2.15	0.93	-1.35 (inactive)	1.19	-0.0994
CCOC(=O)C1=CCC(c2cc3ccccc3[nH]2)N(S(=O)(=O)c2ccccc2[N+](=O)[O-])C1 (stereo not given)	-0.191	0.0999	-0.0481	0.465	1.37	1.48	0.957	-2.98 (inactive)	0.361	0.0505
CN1C(=O)[C@]2(CCS(=O)(=O)c3ccccc3)N=C(c3ccc(OCCCO)cc3)O[C@@H]2c2ccccc21	0.511	0.485	-0.0984	0.255	0.768	1.75	1.41	-0.34 (inactive)	0.135	0.238
Cc1ccc(F)cc1S(=O)(=O)N[C@@H]1CCN(Cc2ccc3[nH]ccc3c2)C1	-0.0434	0.216	-0.0717	0.652	0.523	0.91	0.563	-3.16 (inactive)	0.356	-0.134
C=CCC(OC(C)=O)[C@@H]1[C@@H](N(Cc2ccc(-c3cccc(C(F)(F)F)c3)o2)C(=O)Cc2ccc(F)cc2)c2cc(OCCCO)ccc2N1C(=O)c1ccc2ccccc2n1 (stereo not given in full)	-0.019	0.193	-0.106	-0.321	-0.848	-0.114	-0.533	0.01 (inactive)	0.0974	0.235
C[C@H]1C2[C@H](Cc3ccccc3)NC(=O)[C@]23C(=O)NCC(=O)N2CCC[C@H]2C(=O)NC/C=C\C/C=C/C3[C@@H]2O[C@]12C (stereo not given in full)	-0.376	0.171	-0.087	0.557	0.726	-0.139	-0.0828	0.276 (inactive)	-0.274	0.123
C#CCN=C(N)N	-0.504	0.147	-0.127	0.209	0.389	0.748	1.01	0.007 (inactive)	0.224	-0.226
CN(C)CCCNC(=O)[C@@]1(Cc2ccccc2I)c2ccccc2C(=O)N(Cc2ccccc2)[C@H]1c1ccc(CO)cc1	-0.803	-0.451	0.106	1.02	0.647	0.834	1.39	-4.24 (inactive)	0.386	-0.66
COC(=O)[C@@]1(Cc2ccccc2)[C@H]2c3cc(C(=O)N4CCCC4)n(Cc4ccc(C(F)(F)F)nc4)c3C[C@H]2CN1C(=O)c1ccccc1	0.356	1.74	0.237	0.747	1.54	1.98	1.37	0.419 (inactive)	2.11	0.0858
COC(=O)C1=CC(CCCO)=CC(c2ccc(CN3CCCC3)cc2)N(Cc2sc3ccccc3c2Cl)C=C1C(=O)OC (stereo not given)	0.688	2.31	0.321	1.31	1.73	2.43	1.32	-0.591 (inactive)	1.21	0.167
COCCOC(=O)N1C(=O)[C@@]2(c3cc(C#CC4(O)CCCCCC4)ccc31)[C@H](c1ccccc1OCCO)N1[C@H](c3ccccc3)[C@H](c3ccccc3)OC(=O)[C@H]1[C@@H]2C(=O)N1CCCCCCC1	2.94	1.24	0.324	0.256	0.869	1.45	1.29	-0.926 (inactive)	2.73	1.83
CCOC(=O)C1=CC[C@@H](c2ccccc2)N(S(=O)(=O)c2ccc(C)cc2)[C@H]1C#N	-0.18	-0.0196	-0.0381	0.848	1.25	0.741	1.29	1.04 (inactive)	1.1	-0.191
C=CC[C@]1(C(=O)NCCCOC)N=C(c2ccc(OCCCO)cc2)O[C@H]1c1ccccc1	0.272	-0.188	0.0823	-0.179	-0.664	1.87	1.33	0.364 (inactive)	1.04	-0.0237
O=C1NC(=O)C2C1C=CC(C(O)c1cccc(O)c1)N2Nc1ccc(Cl)cc1Cl (stereo not given)	0.312	0.0528	-0.161	0.0569	1.09	1.08	0.275	0.203 (inactive)	0.259	-0.272
COCCOC(=O)N1C(=O)[C@@]2(c3cc(C#CCC(C(=O)OC)C(=O)OC)ccc31)[C@H](C(=O)N1CCc3cc(OC)c(OC)cc3C1)[C@H]1C(=O)O[C@H](c3ccccc3)[C@H](c3ccccc3)N1[C@@H]2c1ccc(O)cc1	-0.318	0.731	0.0732	0.858	1.54	0.729	1.23	0.217 (inactive)	0.346	-0.0459
C=CCC(OC(C)=O)[C@@H]1[C@@H](N(Cc2ccc(-c3ccccc3)cc2)C(=O)c2ccc(C)cc2)c2cc(OCCCO)ccc2N1C(=O)c1ccc2ccccc2c1 (stereo not given in full)	-0.233	0.0822	-0.116	-0.148	-0.168	-0.138	-0.405	-2.01 (inactive)	0.482	-0.0427
COc1cccc(C[C@H]2C[C@@H](CO[Si](C(C)C)(C(C)C)C(C)C)N3C(=O)[C@@]4(C(C)=O)O[C@@]23[C@@H]2C(=O)N(C)C(=O)[C@@H]24)c1	-0.43	0.199	-0.0697	0.933	1.16	1.01	0.93	-1.14 (inactive)	0.307	0.113
CCC[C@@H]1[C@@H](Sc2ccccc2)[C@@H](C(=O)O)[C@H](c2ccc(C)cc2)N1S(=O)(=O)c1ccc(C)cc1	-0.259	0.175	0.0213	0.894	1.67	1.15	1.34	-4.1 (inactive)	1.11	-0.0618
O=C1NC(=O)C2C1C=CC(C(O)c1ccc(F)cc1)N2Nc1ccccn1 (stereo not given)	0.22	0.472	-0.0634	0.354	0.999	0.906	0.957	0.632 (inactive)	0.0731	-0.284
